Experimental findings from PubChem BioAssay are described below.

Values without a mark were called inactive.

The assay can be described thus: plasmodial surface anion channel blockers, osmotic lysis – cell-based, P. falciparum Indochina, OD700, 2 h, primary screen (AID 1155).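 Also: lysis reports solute entry through the parasite surface anion channel PSAC.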 The settings on record: P. falciparum Indochina infected erythrocytes, higher = more signal, called active from +8 up or from −8 down.
As to `O=C(CS)NCCCCCNC(=O)[C@@H]1C[C@@H]2C(=O)NCC(=O)N2[C@@H]1c1cccc(OCCO)c1`, the z-score was 0.151.
In the case of `O=C(CS)NCCCCCNC(=O)[C@H]1C[C@H]2C(=O)NCC(=O)N2[C@H]1c1cccc(OCCO)c1`, the z-score was -0.851.
Consider `CN(C)CCCCNC(=O)[C@@H]1C[C@@H]2C(=O)N[C@@H](CCCCN)C(=O)N2[C@@H]1c1ccc(O)cc1`, for which the z-score is 1.43.
Consider `COc1ccc(CCNC(=O)[C@@]2(C)c3ccccc3C(=O)N(c3ccc(C)cn3)[C@H]2c2ccc(CO)cc2)cc1`, for which the z-score is -0.1.
For `O=C(NCCN1CCOCC1)[C@@H]1c2ccccc2C(=O)N(Cc2cc(C(F)(F)F)cc(C(F)(F)F)c2)[C@H]1c1ccc(CO)cc1`, the z-score was 1.44.
`O=C(NCc1ccccc1)[C@@H]1c2ccccc2C(=O)N(C2Cc3ccccc3C2)[C@H]1c1ccc(CO)cc1`: the z-score was -0.627.
As to `COCCOC(=O)N1C(=O)[C@@]2(c3cc(C#CC4(O)CCCCCC4)ccc31)[C@H](C(=O)Nc1nc3ccccc3s1)[C@H]1C(=O)O[C@H](c3ccccc3)[C@H](c3ccccc3)N1[C@@H]2c1ccccc1OCCO`, the z-score was 1.81.
With `CC1CC/C=C\[C@H]2OC34C=CCN(c5ccc6ccccc6c5)C(=O)[C@H]3N(CCO)C(=O)[C@@H]4C2C(=O)O1` (some centres undefined) the figure was 0.531; with `O=C1O[C@@H](c2ccccc2)[C@@H](c2ccccc2)N2[C@@H](c3ccc(OCCO)cc3)[C@]3(C(=O)Nc4ccc(C#CCCO)cc43)[C@@H](C(=O)NC[C@H](O)c3ccccc3)[C@H]12`, 1.4.
